Measurements: the supplement of paper PMC12067926

Legend:
Test in all cases: relative growth (AUC of 72 h growth curve relative to DMSO control, dAUC) (ratio); higher = more growth (less inhibition), active = hit call of the paper
Settings in all cases: 20 µM;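 active = growth AUC significantly below the DMSO wells by Dunnett test; inactive = the rest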
[1] = system: Aeromonas 1 (Aeromonas sp. AE235)
How it was run: (§1)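 Growth was followed as A600, read hourly for 72 h on a plate reader after brief shaking. Isolates from Icelandic stream sediments and Silwood Park soil, and whole sediment communities, were first grown to carrying capacity in Luria–Bertani medium and then diluted 1:100 into 96-well plates with each chemical at 20 µM (1% DMSO). Relative growth (dAUC) is the spline-integrated area under the curve scaled to the mean of the DMSO controls, and the values are averages of three biological replicates.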

[2] = system: Aeromonas 2 (Aeromonas sobria)
How it was run: as §1

[3] = system: Aeromonas 3 (Aeromonas popoffii)
How it was run: as §1

[4] = system: Argrobacterium 1 (Agrobacterium sp.)
How it was run: as §1

[5] = system: Arthrobacter 1 (Arthrobacter humicola)
How it was run: as §1

[6] = system: Arthrobacter 2 (Arthrobacter humicola)
How it was run: as §1

[7] = system: Arthrobacter 3 (Arthrobacter sp.)
How it was run: as §1

Community 4 = system: Community 4
How it was run: as §1

Community 6 = system: Community 6
How it was run: as §1

Community 7 = system: Community 7
How it was run: as §1

Community 8 = system: Community 8
How it was run: as §1

Community 9 = system: Community 9
How it was run: as §1

[8] = system: Flavobacterium 1 (Flavobacterium glaciei)
How it was run: as §1

[9] = system: Flavobacterium 2 (Flavobacterium succinicans)
How it was run: as §1

[10] = system: Hymenobacter 1 (Hymenobacter glaciei)
How it was run: as §1

[11] = system: Microbacterium 1 (Microbacterium arborescens)
How it was run: as §1

[12] = system: Neobacillus 1 (Neobacillus soli)
How it was run: as §1

[13] = system: Oryzobacter 1 (Oryzobacter terrae)
How it was run: as §1

[14] = system: Paenibacillus 1 (Paenibacillus castaneae)
How it was run: as §1

Row | SMILES | relative growth [1] | relative growth [2] | relative growth [3] | relative growth [4] | relative growth [5] | relative growth [6] | relative growth [7] | relative growth (Community 4) | relative growth (Community 6) | relative growth (Community 7) | relative growth (Community 8) | relative growth (Community 9) | relative growth [8] | relative growth [9] | relative growth [10] | relative growth [11] | relative growth [12] | relative growth [13] | relative growth [14]
1 | COC(=O)c1ccccc1S(=O)(=O)NC(=O)Nc1nc(C)nc(OC)n1 | 1.02 (inactive) | 1.01 (inactive) | 1.07 (inactive) | 0.964 (inactive) | 1.16 (inactive) | 1.14 (inactive) | 1.01 (inactive) | 1.16 (inactive) | 1.12 (inactive) | 0.941 (inactive) | 1.1 (inactive) | 1.1 (inactive) | 1.09 (inactive) | 1.08 (inactive) | 1.14 (inactive) | 1.01 (inactive) | 1.11 (inactive) | 0.997 (inactive) | 1.16 (inactive)
2 | CC[C@H]1CCC[C@H](O[C@H]2CC[C@H](N(C)C)[C@@H](C)O2)[C@@H](C)C(=O)C2=C[C@@H]3[C@@H](C=C(C)[C@@H]4C[C@@H](O[C@@H]5O[C@@H](C)[C@H](OC)[C@@H](OC)[C@H]5OC)C[C@@H]34)[C@@H]2CC(=O)O1.CC[C@H]1CCC[C@H](O[C@H]2CC[C@H](N(C)C)[C@@H](C)O2)[C@@H](C)C(=O)C2=C[C@H]3[C@@H]4C[C@H](O[C@@H]5O[C@@H](C)[C@H](OC)[C@@H](OC)[C@H]5OC)C[C@H]4C=C[C@H]3C2CC(=O)O1 | 0.972 (inactive) | 0.977 (inactive) | 0.979 (inactive) | 1.08 (inactive) | 0.832 (inactive) | 0.89 (inactive) | 0.999 (inactive) | 0.855 (inactive) | 0.699 (inactive) | 1.36 (inactive) | 0.95 (inactive) | 0.711 (inactive) | 0.859 (inactive) | 0.951 (inactive) | 1.06 (inactive) | 0.985 (inactive) | 0.965 (inactive) | 1.14 (inactive) | 0.832 (inactive)
3 | O=C(NC(=O)c1c(F)cccc1F)Nc1ccc(Cl)cc1 | 1.01 (inactive) | 1.01 (inactive) | 0.986 (inactive) | 1.04 (inactive) | 0.955 (inactive) | 0.985 (inactive) | 1.09 (inactive) | 0.924 (inactive) | 0.996 (inactive) | 0.985 (inactive) | 1.06 (inactive) | 1.05 (inactive) | 0.844 (inactive) | 0.949 (inactive) | 0.917 (inactive) | 1.03 (inactive) | 0.942 (inactive) | 1.04 (inactive) | 0.957 (inactive)
4 | O=C1C2(Cl)C3(Cl)C4(Cl)C(Cl)(Cl)C5(Cl)C3(Cl)C1(Cl)C5(Cl)C24Cl (centres undefined) | 0.934 (inactive) | 0.817 (active) | 0.99 (inactive) | 1.03 (inactive) | 0.00606 (active) | 0.00565 (active) | 0.0264 (active) | 0.858 (inactive) | 0.811 (inactive) | 1.14 (inactive) | 1.02 (inactive) | 0.875 (inactive) | 0.126 (active) | 0.847 (inactive) | 0.00946 (active) | 1.01 (inactive) | 0.911 (inactive) | 0.00589 (active) | 0.678 (active)
5 | CSc1nc(NC(C)C)nc(NC(C)C)n1 | 0.966 (inactive) | 0.971 (inactive) | 0.983 (inactive) | 1.03 (inactive) | 1.03 (inactive) | 0.956 (inactive) | 1.07 (inactive) | 0.933 (inactive) | 0.922 (inactive) | 1.02 (inactive) | 0.97 (inactive) | 0.97 (inactive) | 1.02 (inactive) | 0.946 (inactive) | 0.914 (inactive) | 1.02 (inactive) | 0.987 (inactive) | 0.978 (inactive) | 0.877 (inactive)
6 | Clc1ccc(C(c2ccc(Cl)cc2)C(Cl)(Cl)Cl)cc1 | 0.999 (inactive) | 0.972 (inactive) | 0.973 (inactive) | 1.02 (inactive) | 0.353 (active) | 0.211 (active) | 0.316 (active) | 0.976 (inactive) | 0.983 (inactive) | 1.11 (inactive) | 0.997 (inactive) | 1.03 (inactive) | 0.767 (inactive) | 0.979 (inactive) | 0.976 (inactive) | 0.973 (inactive) | 1.1 (inactive) | 1.06 (inactive) | 0.913 (inactive)
7 | CCNc1nc(Cl)nc(NC(C)C)n1 | 0.965 (inactive) | 0.972 (inactive) | 0.992 (inactive) | 1.01 (inactive) | 0.902 (inactive) | 1.03 (inactive) | 0.968 (inactive) | 1.05 (inactive) | 1.01 (inactive) | 1.01 (inactive) | 1.01 (inactive) | 1 (inactive) | 1.05 (inactive) | 0.972 (inactive) | 1.06 (inactive) | 1.02 (inactive) | 1.03 (inactive) | 0.998 (inactive) | 1.01 (inactive)
8 | CC1(C)C(C=C(Cl)Cl)C1C(=O)OC(C#N)c1cccc(Oc2ccccc2)c1 (centres undefined) | 0.976 (inactive) | 1.04 (inactive) | 1.08 (inactive) | 1.07 (inactive) | 1.28 (inactive) | 0.971 (inactive) | 1.03 (inactive) | 1.1 (inactive) | 1.12 (inactive) | 0.963 (inactive) | 1.08 (inactive) | 1.12 (inactive) | 0.979 (inactive) | 1.05 (inactive) | 1.08 (inactive) | 1.03 (inactive) | 1.02 (inactive) | 1.07 (inactive) | 1 (inactive)
9 | CCC(C)(C)C(=O)OC1=C(c2ccc(Cl)cc2Cl)C(=O)OC12CCCCC2 | 0.99 (inactive) | 0.957 (inactive) | 1 (inactive) | 1.01 (inactive) | 0.721 (inactive) | 0.892 (inactive) | 0.892 (inactive) | 1.03 (inactive) | 1.08 (inactive) | 1.13 (inactive) | 0.972 (inactive) | 1.05 (inactive) | 0.794 (inactive) | 1.02 (inactive) | 1.01 (inactive) | 0.978 (inactive) | 1 (inactive) | 1.03 (inactive) | 0.964 (inactive)
10 | N#Cc1cc(Br)c(O)c(Br)c1 | 0.985 (inactive) | 0.899 (inactive) | 1.01 (inactive) | 1.03 (inactive) | 0.984 (inactive) | 0.827 (inactive) | 1.02 (inactive) | 1.08 (inactive) | 1.05 (inactive) | 1.07 (inactive) | 1.05 (inactive) | 1.08 (inactive) | 1.02 (inactive) | 0.951 (inactive) | 0.861 (inactive) | 1.05 (inactive) | 0.842 (inactive) | 0.742 (active) | 1.16 (inactive)
11 | CCCSP(=O)(OCC)Oc1ccc(Br)cc1Cl (centres undefined) | 1.02 (inactive) | 1.02 (inactive) | 0.994 (inactive) | 1.12 (inactive) | 0.894 (inactive) | 0.745 (inactive) | 0.973 (inactive) | 0.833 (inactive) | 0.83 (inactive) | 1.01 (inactive) | 0.96 (inactive) | 0.866 (inactive) | 1.01 (inactive) | 0.919 (inactive) | 0.98 (inactive) | 1.01 (inactive) | 0.965 (inactive) | 1.27 | 0.925 (inactive)
12 | CCNC(=O)NC(=O)/C(C#N)=N/OC | 0.983 (inactive) | 0.967 (inactive) | 0.988 (inactive) | 1.01 (inactive) | 0.901 (inactive) | 0.894 (inactive) | 0.975 (inactive) | 0.963 (inactive) | 1 (inactive) | 1.13 (inactive) | 1.02 (inactive) | 0.993 (inactive) | 1.01 (inactive) | 0.994 (inactive) | 1.02 (inactive) | 0.986 (inactive) | 0.997 (inactive) | 0.977 (inactive) | 0.994 (inactive)
13 | COP(=S)(OC)Oc1ccc(SC)c(C)c1 | 1.02 (inactive) | 0.974 (inactive) | 1.03 (inactive) | 1.05 (inactive) | 1.17 (inactive) | 0.942 (inactive) | 1.01 (inactive) | 0.985 (inactive) | 1.05 (inactive) | 0.973 (inactive) | 1 (inactive) | 1.02 (inactive) | 0.934 (inactive) | 0.998 (inactive) | 1.01 (inactive) | 0.99 (inactive) | 0.955 (inactive) | 1.02 (inactive) | 1.02 (inactive)
14 | CC1(C)[C@H](/C=C(\Cl)C(F)(F)F)[C@@H]1C(=O)OC(C#N)c1cccc(Oc2ccccc2)c1 (some centres undefined) | 0.951 (inactive) | 0.993 (inactive) | 1.04 (inactive) | 1.07 (inactive) | 1.28 (inactive) | 0.838 (inactive) | 0.955 (inactive) | 0.998 (inactive) | 1.03 (inactive) | 1.19 (inactive) | 1.09 (inactive) | 0.956 (inactive) | 0.836 (inactive) | 0.995 (inactive) | 1.06 (inactive) | 0.995 (inactive) | 0.958 (inactive) | 1.11 (inactive) | 0.889 (inactive)
15 | C/C(=N\C#N)N(C)Cc1ccc(Cl)nc1 | 0.986 (inactive) | 1.01 (inactive) | 1.04 (inactive) | 0.965 (inactive) | 1.03 (inactive) | 0.972 (inactive) | 0.973 (inactive) | 1 (inactive) | 1.05 (inactive) | 1.02 (inactive) | 1.05 (inactive) | 0.986 (inactive) | 0.92 (inactive) | 1.02 (inactive) | 0.997 (inactive) | 0.997 (inactive) | 0.993 (inactive) | 1.07 (inactive) | 1.06 (inactive)
16 | COC(=O)N(C(=O)N1CO[C@@]2(C(=O)OC)Cc3cc(Cl)ccc3C2=N1)c1ccc(OC(F)(F)F)cc1 | 0.96 (inactive) | 0.963 (inactive) | 0.971 (inactive) | 1.03 (inactive) | 1 (inactive) | 0.972 (inactive) | 1.02 (inactive) | 1.03 (inactive) | 0.974 (inactive) | 1.01 (inactive) | 1.02 (inactive) | 1.01 (inactive) | 1.1 (inactive) | 0.979 (inactive) | 1.05 (inactive) | 1.04 (inactive) | 1.03 (inactive) | 1.09 (inactive) | 0.948 (inactive)
